This is a sample that favours compounds with a hit; in the whole collection about 18% have one here.
TDP1 cell CPT – qHTS for Inhibitors of human tyrosyl-DNA phosphodiesterase 1 (TDP1): qHTS in cells in presence of CPT | chicken DT40 Tdp1-/-;hTDP1 cells + 20 nM CPT, ATP luminescence, 48 h | Potency, µM (series often up to 46.2 µM), inactives show at the highest dose activity change, negative = growth inhibition, actives largely listed as inhibitors | actives 12% (n = 420,000) | AID 686979, 2013; note: potency is the fitted concentration of half-maximal effect; % is set by controls: 0 for no effect and ±100 for the full control effect; nearly all actives have a fitted effect of over 55% in size
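Chicken DT40 Tdp1-/- cells stably complemented with human TDP1 were seeded at 400 cells/well in medium containing 20 nM camptothecin, exposed to pin-transferred compounds, and grown at 37 °C for at least 48 hr. Viability was read as ATP luminescence.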
TGFb SMAD3 inh – qHTS for Inhibitors of TGF-b; HepG2 CAGA-GFP TGF-b/SMAD3 reporter, GFP fluorescence, 18 h; TGF-beta stimulated, 500 pg/mL final; Potency, µM (top dose mostly 46.1 µM), inactives show top-dose activity, negative = inhibition, most hits filed as inhibitors; actives 1.2% (n = 410,000); note: potency is the fitted concentration of half-maximal effect; % is set by controls: 0 for no effect and ±100 for the full control effect; nearly all actives have a fitted effect of over 65% in size
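Inhibition was scored as loss of TGF-beta-induced (500 pg/mL final, 18 hours, 37 degrees C) GFP in HEPG2 cells carrying a CAGA-GFP reporter, in DMEM with 1% FBS. Well GFP was summed per cell; Activity was normalised to unstimulated and stimulated DMSO wells, then concentration-response fitting.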
DT40 TDP1 no CPT – qHTS for Inhibitors of human tyrosyl-DNA phosphodiesterase 1 (TDP1): qHTS in cells in absence of CPT | actives 15% (n = 420,000) | DT40 Tdp1-/- hTDP1 cells, no CPT, ATP luminescence, 48 h | Potency, µM (top dose mostly 46.2 µM), for inactives: at the top dose activity change, negative = growth inhibition, hits mostly inhibitors | AID 686978, 2013; note: potency is the fitted concentration of half-maximal effect; % is set by controls: 0 for no effect and ±100 for the full control effect; nearly all actives have a fitted effect of over 55% in size
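Seeded 400 DT40-hTDP1 cells/well (vehicle DMSO, no 20 nM CPT); pinned compounds; ≥48 hr at 37 °C; CellTiter-Glo luminescence as viability measure.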
IL-1B inflam inh – qHTS for Inhibitors of Inflammasome Signaling: IL-1-beta AlphaLISA Primary Screen; THP-1 LPS/ATP IL-1B secretion, AlphaLISA, 16 h; active compounds read low; activity change, % at 57.5 µM; actives 4.7% (n = 360,000); AID 743279, 2014; in the data active = activity change below about -50%; inconclusive = mostly about -30% to -49%; note: % is set by controls: 0 for no effect and ±100 for the full control effect
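THP-1 cells pretreated 1 hr with compounds (up to 57.5 uM final), then stimulated with LPS (250 ng/mL final) plus ATP (1.25 mM final); secreted IL-1B measured by AlphaLISA after 16 hr, decreased signal indicating inhibition.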
HepG2 viability – qHTS for Inhibitors of TGF-b: Cytotox Counterscreen | HepG2 CAGA-GFP viability, ATP luminescence, 18 h | Potency, µM (top dose mostly 46.1 µM), inactives show top-dose activity change, negative = cytotoxicity, usual class: cytotoxic | actives 0.76% (n = 410,000); note: potency is the fitted concentration of half-maximal effect
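CellTiter-Glo luminescence gave cytotoxicity after 18 hours at 37 degrees C. The cells were HepG2 CAGA-GFP in 1% FBS DMEM, stimulated with 500 pg/mL TGF-beta after compound addition. %Activity was normalised to no-cell wells (complete cell-killing) and DMSO (no toxicity), and curves were fitted and classified.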
TDP1 inh – qHTS Assay for Inhibitors of Tyrosyl-DNA Phosphodiesterase (TDP1); Tyrosyl-DNA phosphodiesterase 1 (Homo sapiens), Q9NUW8; recombinant TDP1, AlphaScreen DNA substrate cleavage; Potency, µM (highest dose often 130 µM), for inactives: top-dose activity change, negative = inhibition, usual class: inhibitors; actives 0.28% (n = 350,000); AID 485290, 2010; note: potency is the fitted concentration of half-maximal effect; % is set by controls: 0 for no effect and ±100 for the full control effect; nearly all actives have a fitted effect of over 40% in size
Target sequence (Q9NUW8 whole entry, looked up): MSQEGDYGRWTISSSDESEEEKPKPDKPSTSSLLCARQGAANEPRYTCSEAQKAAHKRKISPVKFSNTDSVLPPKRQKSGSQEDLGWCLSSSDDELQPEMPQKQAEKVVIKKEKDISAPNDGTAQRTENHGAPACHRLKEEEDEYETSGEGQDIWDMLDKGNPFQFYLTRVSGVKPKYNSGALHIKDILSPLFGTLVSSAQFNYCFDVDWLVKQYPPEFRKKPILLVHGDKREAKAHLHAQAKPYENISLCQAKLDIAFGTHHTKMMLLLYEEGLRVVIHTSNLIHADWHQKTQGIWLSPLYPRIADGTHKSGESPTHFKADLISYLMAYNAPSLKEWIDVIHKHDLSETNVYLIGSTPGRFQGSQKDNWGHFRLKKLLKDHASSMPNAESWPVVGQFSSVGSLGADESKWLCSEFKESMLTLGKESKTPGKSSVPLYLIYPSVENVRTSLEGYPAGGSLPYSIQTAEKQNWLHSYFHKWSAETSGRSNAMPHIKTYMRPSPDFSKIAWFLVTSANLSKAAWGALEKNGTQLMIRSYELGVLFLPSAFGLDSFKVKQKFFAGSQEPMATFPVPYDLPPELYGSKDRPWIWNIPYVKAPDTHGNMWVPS
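Signal: AlphaScreen proximity between streptavidin donor and anti-FITC acceptor beads on intact substrate. Reaction: Tdp1 1 nM, substrate 15 nM final, 5 min RT after 15 min compound preincubation.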
* hit, by the source's call; ! = not confirmed by another sample. Unless noted, calls come from the whole dose curve; as a rule, active = well fitted curve in the direction sought with a large enough effect; inconclusive = small, poorly fitted or top-dose-only effect, or another doubt; inactive = no such curve, though single readings can be large; an effect the other way counts as inactive or inconclusive.

O=C(Cc1ccc([N+](=O)[O-])cc1)Nc1cccc(C(F)(F)F)c1 was read as TDP1 cell CPT inconclusive, TGFb SMAD3 inh -24.4%, DT40 TDP1 no CPT inconclusive, IL-1B inflam inh -6.0, HepG2 viability -27.9% and TDP1 inh 3.2%.
`CC1(C(=O)NCc2cccc(C(F)(F)F)c2)CCN1CCc1ccccc1` (stereo not given) gave TDP1 cell CPT inconclusive, TGFb SMAD3 inh inconclusive, DT40 TDP1 no CPT inconclusive, IL-1B inflam inh -9.1 and HepG2 viability -71.2%.
`C[C@H](NC(=O)N1CCn2c1nc1ccccc12)C(=O)NCCc1ccccc1` gave TDP1 cell CPT -5.1%, TGFb SMAD3 inh 0.0%, DT40 TDP1 no CPT -3.8%, IL-1B inflam inh -10.5, HepG2 viability 9.2% and TDP1 inh 1.4%.
O=[N+]([O-])c1ccc(O)c(-c2nn[nH]n2)c1 was read as TDP1 cell CPT 18.4µM*, TGFb SMAD3 inh 9.6%, DT40 TDP1 no CPT inconclusive, IL-1B inflam inh 7.3, HepG2 viability -32.4% and TDP1 inh 8.7%.
For Cc1cccc(C)c1OCc1cc(C(=O)N(C)Cc2cc(C3CC3)n[nH]2)no1 the results were TDP1 cell CPT inconclusive, TGFb SMAD3 inh -26.9%, DT40 TDP1 no CPT inconclusive, IL-1B inflam inh 0.0, HepG2 viability -12.4% and TDP1 inh 2.5%.
For O=C(NC1CCCC1)c1ccc(CSc2nc3ccncc3n2Cc2ccc(F)cc2)cc1 the results were TDP1 cell CPT inconclusive, TGFb SMAD3 inh 7.94µM*!, DT40 TDP1 no CPT 16.4µM*, IL-1B inflam inh 2.6, HepG2 viability -37.1% and TDP1 inh 5.1%.
Screening O=C(NC1CCCCC1)c1ccc(CSc2nc3ccncc3n2Cc2ccccc2F)cc1 returned TDP1 cell CPT inconclusive, TGFb SMAD3 inh inconclusive, DT40 TDP1 no CPT inconclusive, HepG2 viability -4.1% and TDP1 inh 0.0%.
COc1cc(-c2ccc(NC(=O)CN3CCC(C)CC3)c(OC)c2)ccc1NC(=O)CN1CCC(C)CC1 was read as TDP1 cell CPT 23.1µM*, TGFb SMAD3 inh inconclusive, DT40 TDP1 no CPT 18.4µM*, IL-1B inflam inh -0.8, HepG2 viability -15.4% and TDP1 inh 2.1%.
Screening COc1ccc(Cc2c(-c3ccc(F)cc3)nc3c(C)cc(Br)cn23)c(C)c1 returned TDP1 cell CPT inconclusive, TGFb SMAD3 inh inconclusive, DT40 TDP1 no CPT 18.4µM*, IL-1B inflam inh 21.5 and HepG2 viability -33.6%.
CC(Nc1nc(N2CCCCC2)nc2ccccc12)c1ccccc1 (stereo not given) was read as TDP1 cell CPT inconclusive, TGFb SMAD3 inh inconclusive, DT40 TDP1 no CPT 23.1µM*, IL-1B inflam inh inconclusive, HepG2 viability 12.6µM* and TDP1 inh -0.7%.
For CSc1nc2ccc(NS(=O)(=O)c3ccc4c(c3)OCCO4)cc2s1 the results were TDP1 cell CPT inconclusive, TGFb SMAD3 inh inconclusive, DT40 TDP1 no CPT 23.1µM*, IL-1B inflam inh 33.8, HepG2 viability -15.0% and TDP1 inh 1.9%.
CN(Cc1ccc(F)cc1)C(=O)CNC(=O)c1ccc2c(c1)OCO2 was read as TDP1 cell CPT 0.9%, TGFb SMAD3 inh -1.7%, DT40 TDP1 no CPT -14.3%, IL-1B inflam inh 0.1, HepG2 viability 3.7% and TDP1 inh -0.1%.
Screening CC(=O)N1CCc2c(sc(NC(=O)CSc3ccccc3)c2-c2nc3ccccc3s2)C1 returned TDP1 cell CPT 13µM*, TGFb SMAD3 inh -21.8%, DT40 TDP1 no CPT 10.3µM*, HepG2 viability -7.5% and TDP1 inh -5.2%.
CCCCCn1cc2c(c1-c1ccccc1Br)c(=O)n(C)c(=O)n2C was read as TDP1 cell CPT 11.6µM*, TGFb SMAD3 inh inconclusive, DT40 TDP1 no CPT 11.6µM*, HepG2 viability -17.7% and TDP1 inh 4.7%.
For CCOc1ccccc1NC(=O)CSc1c2c(nc3ccc(Cl)cc13)CCCC2 the results were TDP1 cell CPT inconclusive, TGFb SMAD3 inh -7.2%, DT40 TDP1 no CPT inconclusive, HepG2 viability -16.2% and TDP1 inh 2.3%.
